Laboratory results from ChEMBL document CHEMBL3988442, “University of Dundee, Small-Polar-MMV Screening Library” (2021).
For some assays here: Results with a measured potency or affinity are listed apart.

How the values were obtained:
Design in all cases: scale not given: direction of the effect not stated beside the values
[1] = molecular target: Protein translocase subunit SecA (Escherichia coli (strain K12)) (UniProt P10408); assay: Assay to Identify E. coli SecA ATPase Inhibitors; type: functional; settings: 30 µM
[2] = molecular target: T1, Ubiquitin-activating enzyme e1, putative (Leishmania donovani (strain BPK282A1)) (UniProt E9BSI1); assay: Leishmania donovani Ubiquitin Activating Enzyme (LdE1); type: functional; settings: 30 µM
T1 sequence (whole entry): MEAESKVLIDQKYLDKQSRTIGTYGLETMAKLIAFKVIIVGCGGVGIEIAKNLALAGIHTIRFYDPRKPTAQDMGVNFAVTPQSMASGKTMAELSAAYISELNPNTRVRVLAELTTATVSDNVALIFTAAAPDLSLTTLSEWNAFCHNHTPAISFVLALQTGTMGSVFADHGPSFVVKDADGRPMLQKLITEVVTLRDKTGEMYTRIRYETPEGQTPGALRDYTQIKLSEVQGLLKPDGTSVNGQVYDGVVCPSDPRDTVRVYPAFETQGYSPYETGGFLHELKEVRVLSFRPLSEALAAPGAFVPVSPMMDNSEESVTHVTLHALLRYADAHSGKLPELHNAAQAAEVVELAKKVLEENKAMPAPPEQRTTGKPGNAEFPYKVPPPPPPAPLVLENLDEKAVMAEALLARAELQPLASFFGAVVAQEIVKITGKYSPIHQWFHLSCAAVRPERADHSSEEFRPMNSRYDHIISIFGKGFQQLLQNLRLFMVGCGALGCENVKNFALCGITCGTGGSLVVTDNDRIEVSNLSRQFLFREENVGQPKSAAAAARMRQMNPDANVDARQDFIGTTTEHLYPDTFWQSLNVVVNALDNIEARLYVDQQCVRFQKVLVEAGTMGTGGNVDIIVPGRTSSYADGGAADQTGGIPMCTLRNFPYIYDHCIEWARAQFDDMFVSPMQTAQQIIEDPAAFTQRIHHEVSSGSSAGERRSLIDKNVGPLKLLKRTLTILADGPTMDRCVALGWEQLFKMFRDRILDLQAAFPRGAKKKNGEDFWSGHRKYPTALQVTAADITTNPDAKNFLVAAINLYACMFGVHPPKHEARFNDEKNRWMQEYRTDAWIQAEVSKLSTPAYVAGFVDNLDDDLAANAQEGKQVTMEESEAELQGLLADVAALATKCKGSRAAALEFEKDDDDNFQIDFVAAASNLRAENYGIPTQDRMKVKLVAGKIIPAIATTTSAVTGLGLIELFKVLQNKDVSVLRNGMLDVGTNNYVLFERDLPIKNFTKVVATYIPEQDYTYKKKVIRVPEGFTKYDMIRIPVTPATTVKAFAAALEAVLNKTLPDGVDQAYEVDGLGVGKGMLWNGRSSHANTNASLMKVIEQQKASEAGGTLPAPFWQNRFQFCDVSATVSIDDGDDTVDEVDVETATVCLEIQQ

[3] = molecular target: Sialic acid-binding Ig-like lectin 9 (Homo sapiens) (UniProt Q9Y336); assay: Hs-Siglec9 ALPHAscreen SOP 20170721; settings: 10 µM
[4] = tested on: Trypanosoma cruzi; assay: Trypanosoma cruzi phosphomannomutase and mannose-1-phosphate guanylyltransferase assay; type: functional; settings: 10 µM
[5] = molecular target: T2, Arginase-2, mitochondrial (Homo sapiens) (UniProt P78540); assay: in vitro enzyme assay to detect the production of urea directly proportional to the activity of Arginase II; type: functional; settings: 33.3 µM; further: in the data most compounds retested in dose-response had high values
T2 sequence (whole entry): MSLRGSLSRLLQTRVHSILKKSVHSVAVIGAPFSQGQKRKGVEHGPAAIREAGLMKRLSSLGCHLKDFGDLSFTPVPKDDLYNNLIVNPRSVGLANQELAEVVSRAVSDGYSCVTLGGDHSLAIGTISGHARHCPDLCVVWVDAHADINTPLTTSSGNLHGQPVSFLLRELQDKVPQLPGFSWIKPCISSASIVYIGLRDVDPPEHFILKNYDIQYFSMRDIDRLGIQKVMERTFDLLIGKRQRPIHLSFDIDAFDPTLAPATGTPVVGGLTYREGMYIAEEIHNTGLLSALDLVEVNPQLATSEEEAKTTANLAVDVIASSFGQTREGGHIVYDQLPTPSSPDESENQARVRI

[6] = molecular target: T3, Proteasome subunit beta (Trypanosoma cruzi) (UniProt O96673); assay: Trypanosoma cruzi proteasome chymotrypsin-like activity (TcProtChymo) assay.; further: in the data most compounds retested in dose-response had high values; type: functional; settings: 9.37 µM
T3 sequence (whole entry): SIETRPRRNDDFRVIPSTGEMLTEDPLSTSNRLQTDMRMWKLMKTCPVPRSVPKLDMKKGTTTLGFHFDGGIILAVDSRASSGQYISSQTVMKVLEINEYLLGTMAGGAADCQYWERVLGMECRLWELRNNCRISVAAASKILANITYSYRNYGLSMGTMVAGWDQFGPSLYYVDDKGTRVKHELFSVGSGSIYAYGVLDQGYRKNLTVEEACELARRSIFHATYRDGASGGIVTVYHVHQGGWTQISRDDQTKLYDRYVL

[7] = species: Homo sapiens; assay: To identify inhibition of the IFN signalling (Jak-Stat) pathway via expression of an eGFP reporter gene under the control of an IFN-stimulated response element (ISRE) containing MxA promoter.; type: functional; settings: 30 µM
[8] = molecular target: T4, Tyrosyl-tRNA synthetase, putative (Trypanosoma cruzi (strain CL Brener)) (UniProt Q4DSP6); assay: Trypanosoma cruzi tyrosyl tRNA synthetase (TcYRS) _High Tyrosine SOP; type: functional; settings: 30 µM; further: in the data most compounds retested in dose-response had high values
T4 sequence (whole entry): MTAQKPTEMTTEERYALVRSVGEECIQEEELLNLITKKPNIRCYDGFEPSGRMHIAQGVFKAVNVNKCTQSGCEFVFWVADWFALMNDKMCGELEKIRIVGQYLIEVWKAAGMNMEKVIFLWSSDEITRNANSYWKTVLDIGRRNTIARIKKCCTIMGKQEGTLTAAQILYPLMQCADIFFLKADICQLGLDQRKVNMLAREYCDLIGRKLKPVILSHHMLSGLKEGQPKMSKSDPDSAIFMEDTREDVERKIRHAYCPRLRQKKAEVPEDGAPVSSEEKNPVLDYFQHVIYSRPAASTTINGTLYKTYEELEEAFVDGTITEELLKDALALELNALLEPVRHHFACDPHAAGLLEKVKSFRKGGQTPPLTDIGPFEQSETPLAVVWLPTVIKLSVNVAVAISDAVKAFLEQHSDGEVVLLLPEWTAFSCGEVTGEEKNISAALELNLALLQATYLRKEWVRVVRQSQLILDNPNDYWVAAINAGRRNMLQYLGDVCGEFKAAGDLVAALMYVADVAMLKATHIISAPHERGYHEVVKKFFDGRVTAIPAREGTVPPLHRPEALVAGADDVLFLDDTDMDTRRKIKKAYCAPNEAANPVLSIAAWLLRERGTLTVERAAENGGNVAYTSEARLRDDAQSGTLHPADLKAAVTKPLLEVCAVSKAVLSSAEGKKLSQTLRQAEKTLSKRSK

[9] = molecular target: T4, Tyrosyl-tRNA synthetase, putative (Trypanosoma cruzi (strain CL Brener)); assay: Trypanosoma cruzi tyrosyl tRNA synthetase (TcYRS) SOP; type: functional; settings: 30 µM
[10] = molecular target: Chromo domain-containing protein 1 (Saccharomyces cerevisiae (strain ATCC 204508 / S288c) (Baker's yeast)) (UniProt P32657); assay: ScCHD-1 Enzyme Inhibition Assay; type: functional; settings: 30 µM; further: in the data most compounds retested in dose-response had high values
Chromo domain-containing protein 1 (Saccharomyces cerevisiae (strain ATCC 204508 / S288c) (Baker's yeast)), sequence (P32657 whole entry, the tested form may be a part): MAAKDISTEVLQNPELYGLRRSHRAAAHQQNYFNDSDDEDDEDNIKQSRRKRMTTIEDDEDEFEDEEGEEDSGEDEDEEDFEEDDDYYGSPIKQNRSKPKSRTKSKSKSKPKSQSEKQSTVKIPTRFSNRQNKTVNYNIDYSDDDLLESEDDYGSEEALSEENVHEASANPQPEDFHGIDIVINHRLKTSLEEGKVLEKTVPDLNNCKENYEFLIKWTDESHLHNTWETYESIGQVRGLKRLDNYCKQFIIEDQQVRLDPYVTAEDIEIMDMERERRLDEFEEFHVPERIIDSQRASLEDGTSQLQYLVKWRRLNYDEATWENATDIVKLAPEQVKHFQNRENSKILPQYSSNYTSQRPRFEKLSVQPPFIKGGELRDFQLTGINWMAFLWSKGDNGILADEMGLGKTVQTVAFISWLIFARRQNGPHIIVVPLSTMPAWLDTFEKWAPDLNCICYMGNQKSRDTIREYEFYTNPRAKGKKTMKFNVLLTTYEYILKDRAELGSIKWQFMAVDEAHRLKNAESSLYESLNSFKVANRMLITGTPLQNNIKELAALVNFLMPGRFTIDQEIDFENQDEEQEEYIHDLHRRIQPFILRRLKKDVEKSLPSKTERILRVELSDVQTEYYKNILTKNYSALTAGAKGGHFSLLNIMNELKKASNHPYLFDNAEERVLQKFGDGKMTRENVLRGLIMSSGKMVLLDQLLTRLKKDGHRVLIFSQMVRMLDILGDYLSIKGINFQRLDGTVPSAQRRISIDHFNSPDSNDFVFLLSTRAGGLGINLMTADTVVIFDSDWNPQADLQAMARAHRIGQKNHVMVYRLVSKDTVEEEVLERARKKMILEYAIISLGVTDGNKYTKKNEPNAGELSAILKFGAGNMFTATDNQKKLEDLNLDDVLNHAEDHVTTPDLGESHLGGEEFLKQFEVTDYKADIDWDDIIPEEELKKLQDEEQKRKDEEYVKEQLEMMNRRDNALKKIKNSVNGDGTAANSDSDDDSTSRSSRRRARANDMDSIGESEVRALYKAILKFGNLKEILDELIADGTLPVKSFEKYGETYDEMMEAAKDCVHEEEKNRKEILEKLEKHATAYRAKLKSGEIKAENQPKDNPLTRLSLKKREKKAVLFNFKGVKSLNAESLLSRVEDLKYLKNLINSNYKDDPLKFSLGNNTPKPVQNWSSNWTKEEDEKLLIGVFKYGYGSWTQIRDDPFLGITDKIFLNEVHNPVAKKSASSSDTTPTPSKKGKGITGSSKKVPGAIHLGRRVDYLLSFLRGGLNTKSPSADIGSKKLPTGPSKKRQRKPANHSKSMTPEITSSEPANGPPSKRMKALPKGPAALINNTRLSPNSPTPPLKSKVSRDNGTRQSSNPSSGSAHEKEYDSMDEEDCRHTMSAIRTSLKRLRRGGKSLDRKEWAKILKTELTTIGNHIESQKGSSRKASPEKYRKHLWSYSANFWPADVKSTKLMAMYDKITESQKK

Sialic acid-binding Ig-like lectin 9 (Homo sapiens), sequence (Q9Y336 whole entry): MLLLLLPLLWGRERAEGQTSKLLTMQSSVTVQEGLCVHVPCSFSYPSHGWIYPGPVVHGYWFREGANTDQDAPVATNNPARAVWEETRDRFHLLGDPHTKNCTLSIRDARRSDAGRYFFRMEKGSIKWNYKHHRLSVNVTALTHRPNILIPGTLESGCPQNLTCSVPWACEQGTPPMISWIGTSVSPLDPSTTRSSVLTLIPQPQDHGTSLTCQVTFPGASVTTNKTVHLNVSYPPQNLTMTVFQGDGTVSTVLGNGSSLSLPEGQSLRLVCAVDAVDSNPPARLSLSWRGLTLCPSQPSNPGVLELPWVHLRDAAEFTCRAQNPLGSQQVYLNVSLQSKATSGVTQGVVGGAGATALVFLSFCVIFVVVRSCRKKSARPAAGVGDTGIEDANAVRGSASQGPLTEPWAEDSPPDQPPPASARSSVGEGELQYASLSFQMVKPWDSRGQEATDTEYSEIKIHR
Protein translocase subunit SecA (Escherichia coli (strain K12)), sequence (P10408 whole entry): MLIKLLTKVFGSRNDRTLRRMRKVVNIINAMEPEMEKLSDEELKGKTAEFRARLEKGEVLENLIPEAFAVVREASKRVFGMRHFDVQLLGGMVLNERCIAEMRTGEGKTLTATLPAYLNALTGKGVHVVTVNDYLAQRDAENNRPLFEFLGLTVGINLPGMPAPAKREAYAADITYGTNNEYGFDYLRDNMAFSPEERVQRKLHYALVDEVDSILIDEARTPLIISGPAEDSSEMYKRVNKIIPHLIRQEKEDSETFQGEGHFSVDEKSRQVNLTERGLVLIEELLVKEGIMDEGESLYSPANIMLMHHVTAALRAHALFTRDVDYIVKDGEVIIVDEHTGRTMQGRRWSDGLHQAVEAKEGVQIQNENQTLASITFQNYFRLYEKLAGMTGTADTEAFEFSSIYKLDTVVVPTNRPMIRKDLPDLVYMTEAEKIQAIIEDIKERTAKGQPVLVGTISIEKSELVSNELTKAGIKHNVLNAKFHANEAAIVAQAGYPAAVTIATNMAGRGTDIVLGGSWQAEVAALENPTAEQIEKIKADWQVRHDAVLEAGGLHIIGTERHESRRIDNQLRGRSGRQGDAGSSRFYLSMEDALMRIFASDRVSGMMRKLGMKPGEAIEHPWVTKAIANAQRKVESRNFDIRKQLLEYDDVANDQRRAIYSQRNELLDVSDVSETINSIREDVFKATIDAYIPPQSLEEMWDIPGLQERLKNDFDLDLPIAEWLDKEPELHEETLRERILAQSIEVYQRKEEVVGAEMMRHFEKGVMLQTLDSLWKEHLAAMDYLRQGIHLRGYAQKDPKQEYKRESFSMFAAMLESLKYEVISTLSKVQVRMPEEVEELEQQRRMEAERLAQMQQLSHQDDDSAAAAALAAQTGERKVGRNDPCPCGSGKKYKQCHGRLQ

Compound | Percent Effect [1] | Percent Effect [2] | Percent Effect [3] | Percent Effect [4] | Percent Effect [5] | Percent Effect [6] | Percent Effect [7] | Percent Effect [8] | Percent Effect [9] | Percent Effect [10]
Cc1csc(N2CCCN(C(=O)c3c(C)oc(C)c3C)CC2)n1 | -7.12% | 18.7% | 3.18% | 4.22% | -1.77% | 20.1% | 8.84% | 7.89% | 17.9% | -8.96%
O=C(NC[C@]1(O)CN(Cc2ccccc2F)C[C@H]1O)c1ccccn1 | -1.11% | 12% | -1.14% | -2.37% | 1.33% | 10.5% | 6.15% | 4.23% | 15% | -24.1%
CN1CCC(c2ncc3c(n2)CCN(C(=O)CC2C=CCC2)C3)CC1 (stereo not given) | 1.34% | 14.7% | -4.21% | -1.58% | 3.1% | 9.03% | 7.04% | 12.7% | 22.5% | -23.1%
O=C(c1cc(C2CC2)[nH]n1)N1CCCC(n2cncn2)C1 (stereo not given) | -2.3% | 7.69% | -12.5% | 4.6% | 1.23% | 8.11% | -13.2% | 2.39% | 10.8% | -2.79%
CCc1nc(CN2CCN(C(=O)C3CCCCC3)CC2)cs1 | -3.52% | 17.9% | -8.26% | 7.23% | 1.64% | 8.28% | 12% | 5.26% | 20.5% | -7.32%
Cn1cc(NC(=O)N2CCC(CN3CCCC3)CC2)ccc1=O | -0.732% | 7.69% | 7.22% | -1.78% | 11.1% | 1.79% | 14.5% | 3.35% | 6.02% | 0.924%
CCNC(=O)[C@@H]1C[C@@H](NC(=O)c2cccnc2O)CN1Cc1ccsc1 | -5.31% | 16.2% | 11.3% | 3.59% | 17.1% | 19.2% | 2.29% | 6.92% | 21.9% | -4.37%
CCc1nc(C2CCCN2CCn2cncn2)no1 (stereo not given) | -1.22% | 5.2% | 7.59% | -0.187% | 3.07% | 3.86% | 1.29% | 1.96% | 7.06% | -4.93%
COc1cccc(CN2CCCC3(CCN(C(=O)c4ccco4)C3)C2)c1 (stereo not given) | -3.23% | 9.09% | 0.7% | 0.563% | 5.02% | 17.8% | 5.54% | 14.5% | 15% | -3.31%
C[C@@H]1CN(C(=O)c2cccs2)C[C@]12CCN(CCN(C)C)C2=O | -6.68% | 9.09% | 2.17% | -6.57% | 0.457% | 9.87% | 18% | 0.966% | -5% | -8.48%
Cc1noc(C)c1CN1CCN(Cc2nccn2C)CC1 | -3.95% | 2.67% | 3.64% | -1.81% | -0.444% | 13.7% | -5.05% | 6.84% | 7.69% | -11.9%
CNC(=O)c1ccc(C2CN(C(=O)COC)CCO2)nc1 (stereo not given) | 0.488% | 9.33% | 3.63% | -4.14% | 3.54% | 7.39% | 0.241% | 2.12% | 7.5% | -21.4%
COC(=O)NCc1cc2n(n1)CCCN(C(C)=O)C2 | -9.99% | 5.41% | -0.0271% | -3.98% | -2.45% | 7.19% | -0.185% | 4.79% | 12.2% | -3.29%
CC(C(=O)N1CCCC1)N1CCC(c2nccn2Cc2cscn2)CC1 (stereo not given) | -2.34% | 0% | 12.9% | -3.4% | 5.94% | 13% | 3.46% | 6.92% | 12.2% | -3.89%
CC(=O)N1[C@@H](C(=O)NCC2CC2)C[C@@H]2CN(Cc3ccco3)C[C@@H]21 | -0.254% | 22.1% | -5.46% | -0.938% | 3.2% | 12.1% | 9.99% | 3.87% | 7.5% | -7.56%
Cc1ccc(-c2nc(CNCC3CN(C)CCO3)cs2)o1 (stereo not given) | 0.253% | 28.6% | -5.08% | 6.53% | -12.9% | 25.4% | 20% | 6.86% | 21.2% | -12.3%
CCc1nc(CN(C)C2CCN(CCNS(=O)(=O)CC)C2)no1 (stereo not given) | 1.97% | 5.33% | -3.88% | -6.83% | -2.22% | 18.1% | 14.6% | -1.58% | -2.56% | -8.45%
COc1ccc(CC(=O)N2CCc3nnc(N(C)C)cc3C2)cc1F | -3.64% | 12.8% | -2.71% | -1.97% | 1.23% | 17.7% | 20.5% | 5.26% | 6.02% | -0.877%
Cc1ccc(NC2CCN(C(=O)c3n[nH]c4ccccc34)CC2)nn1 | -2.85% | 5.33% | 0.786% | -5.62% | 3.55% | -2.29% | 12.2% | 3.68% | 5.13% | -6.5%
CCOC1COC2(CCN(S(=O)(=O)c3cccc(F)c3)CC2)C1 (stereo not given) | -2.48% | 6.49% | -0.342% | -7.3% | 6.07% | 19.9% | -2.83% | 6.84% | 7.69% | -3.54%
NC(=O)C1CCC(NC(=O)COc2ccc(Cl)c(Cl)c2)CC1 (stereo not given) | -4.03% | 10.4% | 8.56% | 6.16% | -5.94% | 9.12% | 8.8% | 5.88% | 23.5% | -8.52%
N#Cc1cccc(S(=O)(=O)NC(=O)COc2ccc3c(c2)CCC3)c1 | -4.11% | 12.8% | -9.11% | 6.48% | -0.82% | 17% | 0.752% | 0.478% | 20.5% | -4.5%
CNc1cc(C2CCCN2C(=O)c2ccc3oc(=O)n(C)c3c2)ccn1 (stereo not given) | -1.24% | 14.7% | 1.42% | -3.94% | -1.33% | 11.3% | -1.54% | 0% | 7.5% | -22.1%
